# Screening data as filed in PubChem.
# E coli Lon inh – inhibitors of E. coli Lon protease, primary screen, biochemical, fluorescence polarization | actives 0.42% (n = 360,000) | AID 602123, 2011 | P0A9M0 | purified E. coli Lon protease | inhibition, % at 7.94 µM; in the data active = inhibition above about 13%, passing the limit was not always enough;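 also: 0% = enzyme with probe and DMSO and 100% = no enzyme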
# BCLXL inh – inhibitors of human Bcl-xL, primary screen, biochemical, fluorescence polarization, HTS; inhibition, % at 10.9 µM; GST-Bcl-xL / FITC-Bim BH3 peptide fluorescence polarization; actives 0.7% (n = 320,000); Bcl-2-like protein 1 (Homo sapiens), Q07817; AID 2129, 2009;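 active = inhibition above the mean of all tested compounds plus 3 SD, cutoff set per campaign, cut at about 30% in these data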;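 also: 0% = DMSO wells and 100% = unlabeled Bim-BH3 peptide competitor; inhibitors lower millipolarization by displacing the labeled peptide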
# Target sequence (Q07817 whole entry, looked up): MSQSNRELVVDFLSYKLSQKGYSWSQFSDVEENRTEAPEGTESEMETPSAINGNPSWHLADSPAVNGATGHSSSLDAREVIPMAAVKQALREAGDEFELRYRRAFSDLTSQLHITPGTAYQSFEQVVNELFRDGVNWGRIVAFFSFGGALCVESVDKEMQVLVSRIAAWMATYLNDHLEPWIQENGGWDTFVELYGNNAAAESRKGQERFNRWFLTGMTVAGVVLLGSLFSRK
# GLD-1 TGE inh – GLD-1/TGE RNA complex disruptors, primary screen, biochemical, fluorescence polarization; purified GLD-1 + fluorescein TGE RNA; inhibition, % at 5.96 µM; Female germline-specific tumor suppressor gld-1 (Caenorhabditis elegans), Q17339; actives 0.44% (n = 320,000);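 active = percent inhibition above a per-plate cutoff, the plate mean of test compounds plus 3 SD, cut at about 30% in these data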;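 also: 0% = DMSO wells with GLD-1 and probe and 100% = wells lacking GLD-1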
# EBV gp42 block – Epstein-Barr virus gp42 inhibitors, primary screen, biochemical, uHTS, fluorescence polarization. Glycoprotein 42 (Epstein-Barr virus (strain AG876)), Q1HVG2. Fluorescence polarization binding assay, mP read-out. inhibition, % (tested at 21.74 µM). actives 0.42% (n = 220,000); in the data active = inhibition above about 50%
# MCL1 BIM primary – inhibitors of MCL1 binding to BIM-BH3, primary screen, biochemical, fluorescence polarization | Induced myeloid leukemia cell differentiation protein Mcl-1 (Homo sapiens), Q07820 | inhibition, % at 10.9 µM | GST-MCL1 / FITC-Bim-BH3 fluorescence polarization | actives 0.68% (n = 320,000);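 active = inhibition above the mean inhibition of all tested compounds plus 3 SD, set per campaign, cut at about 40% in these data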;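 also: 0% = DMSO wells and 100% = unlabeled Bim-BH3 peptide control; higher means more loss of mP so more displacement of Bim peptide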
# Target sequence (Q07820 whole entry, looked up): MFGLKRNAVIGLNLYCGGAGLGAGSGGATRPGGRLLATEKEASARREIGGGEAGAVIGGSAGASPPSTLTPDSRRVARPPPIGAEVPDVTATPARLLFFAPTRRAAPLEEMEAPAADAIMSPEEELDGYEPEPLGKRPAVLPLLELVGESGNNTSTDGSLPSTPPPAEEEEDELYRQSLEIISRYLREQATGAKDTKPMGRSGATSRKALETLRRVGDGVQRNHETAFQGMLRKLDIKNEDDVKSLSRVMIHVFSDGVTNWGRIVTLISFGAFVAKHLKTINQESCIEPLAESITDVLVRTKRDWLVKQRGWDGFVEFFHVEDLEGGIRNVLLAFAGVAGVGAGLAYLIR
# MEX-5 binding – MEX-5 zinc finger RNA-binding disruptors – biochemical, C. elegans, fluorescence polarization, MLPCN library, primary screen | Zinc finger protein mex-5 (Caenorhabditis elegans), Q9XUB2 | MEX-5/FITC-TCR2 RNA binding; active compounds read low | activity score (negative = inhibition of binding), % at 10 µM | actives 0.38% (n = 300,000) | AID 1832, 2009;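 active = inhibition past about -25% in most replicates, and total fluorescence under double the plate's negative control median, limit read from the data; inconclusive = replicates evenly split on the limit, or fluorescence at least double controls; inactive = too little inhibition in most replicates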;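 also: 0% = DMSO and -100% = 5 µM competing unlabeled TCR2 RNA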
# The depositor's hits bear a star; ? = inconclusive; · = not tested or not shown; + = active, no number. The list is not random: actives were taken first. Their share in the collection is about 1.5%.
SMILES,E coli Lon inh,BCLXL inh,GLD-1 TGE inh,EBV gp42 block,MCL1 BIM primary,MEX-5 binding
CC(=O)[C@@H]1[C@@H]2C(=O)N(Cc3ccccc3)C(=O)[C@@H]2C2c3ccccc3C=CN21 (some centres undefined),7.8,46.4*,38.5*,39.7,49.6*,-8.0
Cc1ccc(N2CC(C(=O)Nc3nnc(SCC(N)=O)s3)CC2=O)cc1 (centres undefined),3.3,0.7,2.3,·,2.4,-1.8
CC(C)(C)S(=O)N1Cc2cc(=O)n(Cc3ccccc3)c(CCO)c2[C@@H]1CCO (some centres undefined),-3.4,·,·,·,·,·
COc1ccccc1N1CCN(S(=O)(=O)c2cn(C)c(=O)n(C)c2=O)CC1,-13.2,47.0*,-7.9,-2.6,-6.8,0.4
CC1(C)CC(=O)C=C(NNC(=O)c2cccnc2)C1,31.0,18.9,81.5*,0.1,17.4,-10.6
Nc1ccc(-c2nc3ccc(C(=O)O)cc3s2)cc1,-5.6,7.1,0.7,98.8*,11.9,-2.8
CCCCn1c(N)c(N(CCOC)C(=O)c2oc3c(Cl)cccc3c2C)c(=O)[nH]c1=O,3.0,·,·,·,·,·
COc1ccc2nc(SCC(=O)N3CCCCC3)c(C#N)cc2c1,-6.5,1.7,3.7,-16.3,4.3,-7.6
O=C(c1coc(=O)c(Br)c1)N1CCCc2ccccc21,-1.7,21.0,0.0,·,27.3,-27.3*
CCOC(=O)c1c(C)[nH]c(C)c1C(=O)CSc1nc2ccccc2n1CC,-9.9,-0.7,-0.4,122.0*,-2.0,2.4
Nc1nc(-c2ccccc2)cn1N,0.2,3.9,2.3,-21.0,8.6,2.3
O=C(c1cccc(Br)c1)N1CCCc2ccccc21,7.6,1.6,3.6,·,4.0,0.1
CN(C)C(=O)CN1C(=O)NC(c2ccccc2)(c2ccccc2)C1=O,10.1,-6.6,-2.5,·,-9.4,0.1
COCCCn1c(=N)c(C(N)=S)cc2c(=O)n3cccc(C)c3nc21,-6.7,33.7*,-1.3,·,27.4,-15.5
COc1ccc(-c2cc(C(=O)N/N=C(\C)c3ccco3)c3ccccc3n2)c(OC)c1,-0.1,6.3,4.8,·,9.4,-31.8*
O=C(/C=C/c1cccc([N+](=O)[O-])c1)NC(=S)Nc1ccccc1C(=O)O,·,·,·,7.7,·,·
c1ccc(-c2cn3nc(-c4ccccc4)c(-c4ccccc4)nc3n2)cc1,-11.1,14.8,4.2,128.1*,12.5,-26.7*
N=C1/C(=C\c2ccc(-c3ccc(C(=O)O)cc3)o2)C(=O)N=C2SC=C(c3ccccc3)N12,-2.9,·,·,61.1*,·,-1.3
CC(=O)C1CCC2C3CC(C)=C4CC(O)CCC4(C)C3CCC12C (centres undefined),-1.6,·,·,·,·,·
CC1CN(c2nc3ccccc3nc2C(C#N)C(=O)NCc2ccc3c(c2)OCO3)CC(C)O1 (centres undefined),0.9,-1.5,0.9,70.7*,0.1,-20.0
CCCCCCCCOc1ccc(C(=O)O)cc1,8.2,6.0,3.6,·,7.2,·
COc1cccc(C(=O)NNC2=CC(=O)CC(C)(C)C2)c1,0.7,2.4,25.7,-18.8,7.1,-2.9
COc1ccc(/C=C2\CCCC(C(=O)C(F)(F)F)=C2O)cc1OC,·,-5.3,-1.3,-6.2,-10.8,-34.2*
COCc1ccc(C(=O)NC2CCCN(Cc3ccccc3F)C2)o1 (centres undefined),0.3,35.9*,6.5,·,-8.7,-0.2
CC(C)(C)C(=O)[C@@H]1[C@@H]2C(=O)N(c3ccc4c(c3)OCCO4)C(=O)[C@@H]2C2c3ccccc3C=CN21 (some centres undefined),-5.1,-2.3,-2.9,23.6,0.2,1.9
SMILES,E coli Lon inh,BCLXL inh,GLD-1 TGE inh,EBV gp42 block,MCL1 BIM primary,MEX-5 binding
CCN(CC(=O)Nc1ccc(OC)cc1)C(=O)C1CC(=O)N(Cc2ccccc2)C1 (centres undefined),-4.3,·,·,·,·,·
CC(C)NC(=O)OCc1c(COC(=O)NC(C)C)c([N+](=O)[O-])n2c1CCC2,-11.4,·,·,·,·,·
O=C(O)c1ccccc1N/N=C/c1c(Sc2nnnn2-c2ccccc2)nc2ccccn2c1=O,-29.3,-26.0,-44.5,-23.0,-47.6,-25.6*
O=C(Nc1ccccc1C(=O)NCCc1ccccc1)c1cnccn1,-3.9,4.6,2.4,·,-5.9,1.2
COc1ccc(N(C)C(=O)Nc2ccc3nsnc3c2)cc1,12.7,·,·,-6.4,·,-0.1
CCOC(=O)c1nnn(CC(=O)NC(=O)Nc2ccccc2)c1C(=O)OCC,-8.6,53.2*,18.4,4.3,28.2,-3.1
CCCN1C(=O)/C(=C/c2ccc(C)o2)NC1=S,·,27.6,13.5,1.6,34.0,-4.8
COc1cc(C(=O)O)nc(OC)n1,-3.6,2.9,3.5,-8.9,-3.6,3.8
O=C(N/N=C/c1cccnc1)c1cc(O)c(O)c(O)c1,-12.5,14.8,8.2,·,27.3,-31.0*
COCCN1CN(S(=O)(=O)c2cccc(Cl)c2)c2nc3ccccc3nc21,2.9,20.5,17.9,·,12.1,-4.7
N#Cc1c(=O)c2nc(NCCCO)ncc2n2c(=O)c3ccccc3[nH]c12,-1.7,14.2,-0.2,-9.2,13.5,2.0
Cc1ccc(-c2cn3nc(-c4ccccc4)c(-c4ccccc4)nc3n2)cc1,-61.5,14.9,34.2*,125.6*,-1.5,?
O=Cc1c(Sc2ccccc2)nc2ccccn2c1=O,-7.3,5.7,-1.7,-19.5,7.9,-2.2
Cc1ccc(/C=C2\SC(=S)N(C3CCS(=O)(=O)C3)C2=O)o1 (centres undefined),2.3,5.1,1.0,-38.6,13.9,-1.3
CCCOc1ccc(-c2c(C(=O)N/N=C(\C)c3ccco3)nnn2-c2nonc2N)cc1,19.2,69.3*,-9.8,·,1.1,-0.4
CCCNc1c(NC(=O)C2CCC(C)CC2)c(=O)oc2ccccc12 (centres undefined),-2.1,0.2,0.2,·,-3.9,-0.3
CNC(=O)c1c(NC(=O)c2ccc(S(=O)(=O)N3CCCC3)cc2)sc2c1CCN(C(C)C)C2,·,-82.8,-101.3,·,-133.5,-0.5
COc1cccc(NC(=O)CNC(=O)N2CC(=O)Nc3ccccc32)c1,-9.4,44.1*,0.7,·,7.8,-0.5
CN1C[C@@H]2[C@@H]3C(=O)N(C)C(=O)[C@@H]3[C@](C)(C1=O)N2C(=O)c1ccc(Cl)c(Cl)c1,3.8,·,·,·,·,·
Cc1ccc(NC(=O)c2sc3nc4c(c(-c5ccco5)c3c2N)CCC4)cc1,-16.6,28.3,63.5*,9.2,5.8,-55.3*
Cc1ccccc1C(=O)N1CCC(C(=O)N(C)CC(=O)Nc2cccc(F)c2)CC1,-4.2,0.9,9.6,·,2.4,2.7
